Laboratory results published in PubChem BioAssay AID1421 (Emory University Molecular Libraries Screening Center, 2008).
Among all 1,300 compounds or so, about 140 (11%) were called active. How the calls were made is not given here. Not all results are given here. Measured potencies and affinities stand elsewhere.

Molecular target: Prostaglandin E2 receptor EP2 subtype (Homo sapiens) (UniProt P43116)
Test: compounds shifting PGE2 potency at EP2 – cell-based, human EP2, PGE2 EC50 shift, dose response (AID 1421)
Settings: EP2-expressing cells, PGE2 EC50 shift by compound; at 20 µM

Sequence of Prostaglandin E2 receptor EP2 subtype (Homo sapiens) (P43116 whole entry, looked up): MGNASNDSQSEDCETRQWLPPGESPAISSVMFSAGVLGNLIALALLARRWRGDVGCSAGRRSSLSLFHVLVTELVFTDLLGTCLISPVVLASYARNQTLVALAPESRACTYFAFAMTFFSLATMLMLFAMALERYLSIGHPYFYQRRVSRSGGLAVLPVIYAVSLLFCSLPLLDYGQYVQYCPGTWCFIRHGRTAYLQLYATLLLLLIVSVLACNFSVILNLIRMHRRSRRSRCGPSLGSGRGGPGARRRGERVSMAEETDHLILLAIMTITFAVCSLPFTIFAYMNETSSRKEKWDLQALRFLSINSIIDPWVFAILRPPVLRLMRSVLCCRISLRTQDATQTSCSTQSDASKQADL

PGE2 EC50 with compound, inactive:
Cc1ccccc1NC(=O)/C(=C/c1ccccc1)c1ccccc1 0.24 nM
CCc1ccccc1NC(=O)/C(=C/c1ccco1)c1ccccc1 0.16 nM
O=C(O)COc1cccc(NC(=O)c2ccccc2)c1 1.05 nM
Nc1c(C(=O)NCc2ccco2)c2nc3ccccc3nc2n1CCc1ccccc1 1.38 nM
Nc1c(C(=O)NCc2ccccc2)c2nc3ccccc3nc2n1CCCN1CCOCC1 0.76 nM
CCOC(=O)c1c(NC(=O)c2ccoc2C)sc(C(=O)N(C)C)c1C 0.6 nM
CCOC(=O)c1c(NC(=O)c2cccnc2)sc(C)c1C 0.31 nM
CCCCNCC(=O)Nc1sc(C)c(C)c1C(=O)OCC 0.33 nM
CCOC(=O)c1c(NC(=O)CN2CCCCC2)sc2c1CCN(C(=O)OCC)C2 0.83 nM
Cc1ccccc1-n1c(=O)[nH]c(=O)c2c(N)c(C(=O)c3ccc(Cl)cc3)sc21 0.74 nM
S=c1[nH]nc(-c2ccco2)n1/N=C/c1ccc(Cl)cc1Cl 2.86 nM
CCOP(=O)(c1ccccc1)c1nc(-c2ccccc2C)oc1N1CCCCC1 (stereo not given) 0.42 nM
CSc1nc(Sc2ccccc2)c2ccccc2n1 0.21 nM
C=CCSc1nc2ccccc2n1S(=O)(=O)c1ccc(C)cc1 0.5 nM
C=CCSc1nc2ccccc2c(=O)n1Cc1ccccc1 0.31 nM
CCCC1=C(C(=O)OCC)C(c2cccs2)C(C#N)=C(N)O1 (stereo not given) 0.32 nM
CCCCCCn1c(COc2ccccc2F)nnc1SCC(=O)N1c2ccccc2NC(=O)C1(C)C 0.69 nM
COc1ccc(-n2c(COc3cccc4ccccc34)nnc2SCC(=O)NCc2ccco2)cc1 0.72 nM
CCOC(=O)c1sc2nc(C)nc(N3CCN(c4ncccn4)CC3)c2c1C 0.7 nM
Cc1ccc(C(Sc2ccccc2)C(Cn2cncn2)C(=O)c2ccccc2)cc1 (stereo not given) 0.38 nM
Clc1ccc(-c2ccc(/C=N/Nc3cc(N4CCOCC4)nc(N4CCOCC4)n3)o2)cc1 0.09 nM
Cc1ccc(-c2nc(P(=O)(c3ccccc3)c3ccccc3)c(N3CCOCC3)o2)cc1 0.39 nM
CC(C)c1ccc(/C=N/Nc2cc(N3CCOCC3)nc(N3CCOCC3)n2)cc1 0.21 nM
Cc1ccc(-c2cc3ccccc3nc2N2CCOCC2)cc1 0.38 nM
Cc1cccc(Oc2sc(C(=O)c3ccccc3)c(N)c2C#N)c1 0.48 nM
C[C@H](C(=O)c1ccccc1)[C@@H](c1ccccc1)N1CCOCC1 0.33 nM
Cc1ccc2[nH]c3c(=S)nc[nH]c3c2c1 10.1 nM
Cc1cccc(CSc2ncnc3ccccc23)c1 0.37 nM
CN(C)c1nc(-c2ccccc2)c2cnn(Cc3ccccc3)c2n1 0.17 nM
CC1(c2ccccc2)CC(C)(C)N(C(=O)C2CCCO2)c2ccccc21 (stereo not given) 0.39 nM
CCc1ccc2[nH]c(=O)c(CN(Cc3nnnn3C3CCCC3)C3CCCCC3)cc2c1 0.64 nM
O=C(Nc1ccccc1-c1nc2ccccc2s1)c1ccc(Br)o1 0.41 nM
O=C(Nc1ccccc1Oc1ccccc1)c1ccc(Br)o1 0.3 nM
CCOC(=O)c1cnc2ccc(OCC)cc2c1N(C)Cc1ccccc1 0.07 nM
CCCCOc1ccccc1Cn1c(=O)oc2ccccc21 0.29 nM
CCCOc1ccccc1Cn1c(=O)oc2ccc(C)cc21 0.27 nM
CC(C)NC(=S)N/N=C1\CCCCC1C1CCCCC1 (stereo not given) 0.74 nM
CCN(c1cccc(C)c1)S(=O)(=O)c1ccc2c3c(cccc13)C(=O)N2 0.94 nM
C#CCn1c(S(=O)(=O)Cc2ccc(F)cc2)nc(-c2ccccc2)c1-c1ccccc1 0.37 nM
O=C1COc2ccccc2N1Cc1ccccc1Cl 0.31 nM
CC1(C)OC(c2ccccc2)=C/C(=C/C=Nc2ccccc2)O1 0.33 nM
CCSC1=N/C(=C\c2ccccc2)C(=O)N1c1ccc(OC)cc1 0.92 nM
CC(=O)c1cc(C#N)c(SCc2ccccc2)nc1C 0.51 nM
CCOc1ccc2cc(C#N)c(SCC(=O)NC(C)CC)nc2c1 (stereo not given) 0.8 nM
O=C(O)c1oc(C(=O)O)c(C(=O)O)c1C(=O)O 0.58 nM
C1=C(c2ccccc2)Nc2ccccc2N=C1c1ccccc1 0.4 nM
CSc1nnc(-c2ccc(F)cc2)o1 1.06 nM
CCOC(=O)CSc1nc(-c2ccccc2)nc2ccccc12 0.26 nM
COC(=O)CSc1nc(-c2ccccc2)nc2ccccc12 0.22 nM
C=CCn1c(=O)c2c3c(sc2n2c(Nc4ccc(OC)cc4)nnc12)CCCC3 0.74 nM
CCC(Sc1nc(-c2ccccc2)c(C#N)c(=O)[nH]1)C(=O)Nc1cc(C)on1 (stereo not given) 3.58 nM
Cc1cc2cc(CN(Cc3nnnn3C3CCCCC3)CC3CCCO3)c(=O)[nH]c2cc1C (stereo not given) 0.34 nM
Cc1ccccc1C(=O)Nc1ccccc1Sc1ccccc1 0.45 nM
O=C(Cc1ccc(F)cc1)Nc1ccccc1Sc1ccccc1 0.23 nM
COCCCN(C(=O)c1ccco1)c1nc(-c2cc(OC)ccc2OC)cs1 0.27 nM
CCCCc1nc2sc3c(SCC(=O)NCc4ccco4)ncnc3c2c2c1CCC2 0.59 nM
CCN(CC)C(=O)CN(c1cc2c(cc1OC)oc1ccccc12)S(=O)(=O)c1ccc(C)cc1 0.39 nM
Cc1cc2ccccc2nc1SCC(=O)NC1CCCCC1 1.22 nM
COc1ccc(-c2nc3ccccc3n2Cc2ccccc2)cc1 0.33 nM
COc1ccc(-c2nc3c(c(=O)[nH]c(=O)n3Cc3ccccc3)n2Cc2ccccc2)cc1 0.28 nM
